# In the supplement of paper PMC11732987, “Enantioselective OTUD7B fragment discovery through chemoproteomics screening and high-throughput optimisation” (Communications Chemistry, 2025):
# A number with no mark means an inactive call.
# Legend:
# Experiment in all cases: log2 ratio of Biotin-Ahx-Ub-VS probe labelling (fragment/DMSO); higher = less target engagement (more negative = stronger competition), active = hit call of the paper (q ≤ 0.05, log2 ratio ≤ -1)
# Conditions in all cases: compound concentration: 200 uM; treatment time: 3 h
# USP9X = USP9X (UniProt Q93008)
# How it was run: (§1)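 Fragment (200 µM) or vehicle was incubated for 3 h with triplicate HEK293T lysate samples of 495 µg, which were then treated with Biotin-Ahx-Ub-VS at 0.5 µM final for 1 h. Labelled DUBs were enriched on NeutrAvidin, digested with LysC and trypsin, and analysed by diaPASEF LC-MS/MS. Values are average log2 fragment/vehicle ratios from an unpaired t-test on global-median-normalised Spectronaut label-free quantities, using proteins with ≥2 unique peptides.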
# UniProt O00487 = molecular target: UniProt O00487
# How it was run: as §1
# UniProt O00507 = molecular target: UniProt O00507
# How it was run: as §1
# UniProt P51784 = molecular target: UniProt P51784
# How it was run: as §1
# UniProt Q5T2D3 = molecular target: T1, UniProt Q5T2D3
# T1 sequence (whole entry): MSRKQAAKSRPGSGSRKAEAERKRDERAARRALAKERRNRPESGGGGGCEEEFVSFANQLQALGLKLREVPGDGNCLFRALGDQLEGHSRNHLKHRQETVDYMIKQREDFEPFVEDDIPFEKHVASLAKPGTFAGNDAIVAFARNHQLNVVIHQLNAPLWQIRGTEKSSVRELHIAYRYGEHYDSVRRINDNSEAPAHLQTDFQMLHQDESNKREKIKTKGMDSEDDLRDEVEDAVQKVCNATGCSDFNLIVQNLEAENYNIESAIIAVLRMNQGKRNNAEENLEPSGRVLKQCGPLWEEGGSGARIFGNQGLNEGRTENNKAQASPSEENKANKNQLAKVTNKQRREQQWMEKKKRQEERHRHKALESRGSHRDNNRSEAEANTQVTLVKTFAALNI
# How it was run: as §1
# UniProt Q8TE49 = molecular target: T2, UniProt Q8TE49
# T2 sequence (whole entry): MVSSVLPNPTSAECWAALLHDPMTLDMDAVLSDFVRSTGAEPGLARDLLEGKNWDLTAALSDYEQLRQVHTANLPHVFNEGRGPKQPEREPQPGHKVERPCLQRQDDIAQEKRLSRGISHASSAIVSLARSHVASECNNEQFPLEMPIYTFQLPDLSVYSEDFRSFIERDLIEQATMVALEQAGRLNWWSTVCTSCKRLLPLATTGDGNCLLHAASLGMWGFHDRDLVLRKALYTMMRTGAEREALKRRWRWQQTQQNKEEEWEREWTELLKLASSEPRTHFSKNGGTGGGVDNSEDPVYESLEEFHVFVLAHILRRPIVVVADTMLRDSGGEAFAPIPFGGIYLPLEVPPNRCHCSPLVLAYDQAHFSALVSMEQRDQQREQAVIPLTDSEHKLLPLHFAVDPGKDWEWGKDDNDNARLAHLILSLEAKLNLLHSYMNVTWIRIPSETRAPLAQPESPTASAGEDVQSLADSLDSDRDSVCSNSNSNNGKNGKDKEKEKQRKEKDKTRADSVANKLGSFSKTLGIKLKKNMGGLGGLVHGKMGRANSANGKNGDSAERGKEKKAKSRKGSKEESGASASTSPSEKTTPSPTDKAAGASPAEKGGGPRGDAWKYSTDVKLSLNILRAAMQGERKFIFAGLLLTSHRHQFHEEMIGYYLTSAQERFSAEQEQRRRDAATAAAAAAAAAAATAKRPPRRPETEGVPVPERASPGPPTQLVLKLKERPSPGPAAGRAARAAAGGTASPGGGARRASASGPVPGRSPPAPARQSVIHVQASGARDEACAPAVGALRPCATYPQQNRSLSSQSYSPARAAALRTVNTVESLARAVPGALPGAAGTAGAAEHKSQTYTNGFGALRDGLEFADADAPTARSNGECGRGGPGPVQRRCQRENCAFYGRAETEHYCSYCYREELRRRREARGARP
# How it was run: as §1
# UniProt Q9P2H5 = molecular target: T3, UniProt Q9P2H5
# T3 sequence (whole entry): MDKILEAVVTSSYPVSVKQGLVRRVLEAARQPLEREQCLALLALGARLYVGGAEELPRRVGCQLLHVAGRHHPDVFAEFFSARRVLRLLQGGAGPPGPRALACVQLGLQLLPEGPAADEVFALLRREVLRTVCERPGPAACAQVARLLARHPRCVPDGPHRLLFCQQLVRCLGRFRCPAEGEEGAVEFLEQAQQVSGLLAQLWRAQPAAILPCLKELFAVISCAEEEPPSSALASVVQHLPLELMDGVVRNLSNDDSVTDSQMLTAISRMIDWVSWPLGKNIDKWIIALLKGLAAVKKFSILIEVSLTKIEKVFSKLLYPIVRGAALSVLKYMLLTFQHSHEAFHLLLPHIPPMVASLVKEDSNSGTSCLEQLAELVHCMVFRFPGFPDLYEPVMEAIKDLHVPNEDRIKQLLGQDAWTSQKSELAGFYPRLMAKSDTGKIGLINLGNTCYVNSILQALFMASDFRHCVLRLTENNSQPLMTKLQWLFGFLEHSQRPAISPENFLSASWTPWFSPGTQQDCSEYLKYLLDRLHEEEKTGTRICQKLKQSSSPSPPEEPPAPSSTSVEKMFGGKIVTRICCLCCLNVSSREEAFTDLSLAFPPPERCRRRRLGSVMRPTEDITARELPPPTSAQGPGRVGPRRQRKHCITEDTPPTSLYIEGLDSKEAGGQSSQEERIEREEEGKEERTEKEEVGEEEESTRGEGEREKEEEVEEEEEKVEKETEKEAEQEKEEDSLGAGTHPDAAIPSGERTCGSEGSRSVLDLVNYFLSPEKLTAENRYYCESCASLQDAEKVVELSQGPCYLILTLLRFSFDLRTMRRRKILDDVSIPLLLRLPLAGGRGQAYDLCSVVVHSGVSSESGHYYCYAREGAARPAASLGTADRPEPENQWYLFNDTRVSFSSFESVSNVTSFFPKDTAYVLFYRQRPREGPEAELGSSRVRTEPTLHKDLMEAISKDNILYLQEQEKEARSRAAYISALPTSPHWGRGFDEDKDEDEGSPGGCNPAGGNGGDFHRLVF
# How it was run: as §1
# UniProt Q9UGI0 = molecular target: T4, UniProt Q9UGI0
# T4 sequence (whole entry): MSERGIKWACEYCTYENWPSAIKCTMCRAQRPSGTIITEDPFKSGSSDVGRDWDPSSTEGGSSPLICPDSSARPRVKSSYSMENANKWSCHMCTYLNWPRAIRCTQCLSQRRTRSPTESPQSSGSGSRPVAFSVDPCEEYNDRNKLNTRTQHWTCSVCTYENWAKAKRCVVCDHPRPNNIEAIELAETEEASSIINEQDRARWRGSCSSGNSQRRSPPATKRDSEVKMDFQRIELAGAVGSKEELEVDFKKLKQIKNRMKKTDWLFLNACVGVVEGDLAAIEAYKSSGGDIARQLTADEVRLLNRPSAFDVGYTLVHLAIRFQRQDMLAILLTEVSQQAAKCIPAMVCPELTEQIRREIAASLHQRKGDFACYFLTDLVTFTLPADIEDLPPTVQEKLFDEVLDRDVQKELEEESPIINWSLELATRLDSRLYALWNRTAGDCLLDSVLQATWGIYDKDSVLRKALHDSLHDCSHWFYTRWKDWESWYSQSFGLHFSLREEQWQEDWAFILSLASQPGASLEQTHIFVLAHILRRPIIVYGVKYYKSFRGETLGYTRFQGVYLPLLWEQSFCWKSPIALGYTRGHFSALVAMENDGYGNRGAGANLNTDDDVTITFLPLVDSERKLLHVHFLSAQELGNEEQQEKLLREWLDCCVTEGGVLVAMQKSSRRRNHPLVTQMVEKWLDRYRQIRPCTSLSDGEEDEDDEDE
# How it was run: as §1
# YOD1 = molecular target: T5, YOD1 (UniProt Q5VVQ6)
# T5 sequence (whole entry): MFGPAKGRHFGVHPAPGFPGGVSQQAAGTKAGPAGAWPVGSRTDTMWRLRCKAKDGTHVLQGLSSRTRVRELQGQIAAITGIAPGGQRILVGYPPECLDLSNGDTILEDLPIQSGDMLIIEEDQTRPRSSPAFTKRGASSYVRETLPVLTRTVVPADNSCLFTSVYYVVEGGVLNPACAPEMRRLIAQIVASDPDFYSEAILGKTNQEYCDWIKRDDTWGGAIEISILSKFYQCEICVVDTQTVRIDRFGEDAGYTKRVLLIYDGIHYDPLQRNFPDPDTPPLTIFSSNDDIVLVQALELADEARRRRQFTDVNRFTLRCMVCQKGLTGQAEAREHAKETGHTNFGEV
# How it was run: as §1
# UniProt O00487, sequence (O00487 whole entry): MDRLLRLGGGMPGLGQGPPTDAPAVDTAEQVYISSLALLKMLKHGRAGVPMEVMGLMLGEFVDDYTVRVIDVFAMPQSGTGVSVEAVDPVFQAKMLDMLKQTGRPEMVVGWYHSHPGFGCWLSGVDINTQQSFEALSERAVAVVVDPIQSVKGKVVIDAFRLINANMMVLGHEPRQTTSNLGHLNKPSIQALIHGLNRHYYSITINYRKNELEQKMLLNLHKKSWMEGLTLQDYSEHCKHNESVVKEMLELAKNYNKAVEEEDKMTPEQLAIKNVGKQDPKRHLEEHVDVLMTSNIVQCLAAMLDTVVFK
# UniProt O00507, sequence (O00507 whole entry): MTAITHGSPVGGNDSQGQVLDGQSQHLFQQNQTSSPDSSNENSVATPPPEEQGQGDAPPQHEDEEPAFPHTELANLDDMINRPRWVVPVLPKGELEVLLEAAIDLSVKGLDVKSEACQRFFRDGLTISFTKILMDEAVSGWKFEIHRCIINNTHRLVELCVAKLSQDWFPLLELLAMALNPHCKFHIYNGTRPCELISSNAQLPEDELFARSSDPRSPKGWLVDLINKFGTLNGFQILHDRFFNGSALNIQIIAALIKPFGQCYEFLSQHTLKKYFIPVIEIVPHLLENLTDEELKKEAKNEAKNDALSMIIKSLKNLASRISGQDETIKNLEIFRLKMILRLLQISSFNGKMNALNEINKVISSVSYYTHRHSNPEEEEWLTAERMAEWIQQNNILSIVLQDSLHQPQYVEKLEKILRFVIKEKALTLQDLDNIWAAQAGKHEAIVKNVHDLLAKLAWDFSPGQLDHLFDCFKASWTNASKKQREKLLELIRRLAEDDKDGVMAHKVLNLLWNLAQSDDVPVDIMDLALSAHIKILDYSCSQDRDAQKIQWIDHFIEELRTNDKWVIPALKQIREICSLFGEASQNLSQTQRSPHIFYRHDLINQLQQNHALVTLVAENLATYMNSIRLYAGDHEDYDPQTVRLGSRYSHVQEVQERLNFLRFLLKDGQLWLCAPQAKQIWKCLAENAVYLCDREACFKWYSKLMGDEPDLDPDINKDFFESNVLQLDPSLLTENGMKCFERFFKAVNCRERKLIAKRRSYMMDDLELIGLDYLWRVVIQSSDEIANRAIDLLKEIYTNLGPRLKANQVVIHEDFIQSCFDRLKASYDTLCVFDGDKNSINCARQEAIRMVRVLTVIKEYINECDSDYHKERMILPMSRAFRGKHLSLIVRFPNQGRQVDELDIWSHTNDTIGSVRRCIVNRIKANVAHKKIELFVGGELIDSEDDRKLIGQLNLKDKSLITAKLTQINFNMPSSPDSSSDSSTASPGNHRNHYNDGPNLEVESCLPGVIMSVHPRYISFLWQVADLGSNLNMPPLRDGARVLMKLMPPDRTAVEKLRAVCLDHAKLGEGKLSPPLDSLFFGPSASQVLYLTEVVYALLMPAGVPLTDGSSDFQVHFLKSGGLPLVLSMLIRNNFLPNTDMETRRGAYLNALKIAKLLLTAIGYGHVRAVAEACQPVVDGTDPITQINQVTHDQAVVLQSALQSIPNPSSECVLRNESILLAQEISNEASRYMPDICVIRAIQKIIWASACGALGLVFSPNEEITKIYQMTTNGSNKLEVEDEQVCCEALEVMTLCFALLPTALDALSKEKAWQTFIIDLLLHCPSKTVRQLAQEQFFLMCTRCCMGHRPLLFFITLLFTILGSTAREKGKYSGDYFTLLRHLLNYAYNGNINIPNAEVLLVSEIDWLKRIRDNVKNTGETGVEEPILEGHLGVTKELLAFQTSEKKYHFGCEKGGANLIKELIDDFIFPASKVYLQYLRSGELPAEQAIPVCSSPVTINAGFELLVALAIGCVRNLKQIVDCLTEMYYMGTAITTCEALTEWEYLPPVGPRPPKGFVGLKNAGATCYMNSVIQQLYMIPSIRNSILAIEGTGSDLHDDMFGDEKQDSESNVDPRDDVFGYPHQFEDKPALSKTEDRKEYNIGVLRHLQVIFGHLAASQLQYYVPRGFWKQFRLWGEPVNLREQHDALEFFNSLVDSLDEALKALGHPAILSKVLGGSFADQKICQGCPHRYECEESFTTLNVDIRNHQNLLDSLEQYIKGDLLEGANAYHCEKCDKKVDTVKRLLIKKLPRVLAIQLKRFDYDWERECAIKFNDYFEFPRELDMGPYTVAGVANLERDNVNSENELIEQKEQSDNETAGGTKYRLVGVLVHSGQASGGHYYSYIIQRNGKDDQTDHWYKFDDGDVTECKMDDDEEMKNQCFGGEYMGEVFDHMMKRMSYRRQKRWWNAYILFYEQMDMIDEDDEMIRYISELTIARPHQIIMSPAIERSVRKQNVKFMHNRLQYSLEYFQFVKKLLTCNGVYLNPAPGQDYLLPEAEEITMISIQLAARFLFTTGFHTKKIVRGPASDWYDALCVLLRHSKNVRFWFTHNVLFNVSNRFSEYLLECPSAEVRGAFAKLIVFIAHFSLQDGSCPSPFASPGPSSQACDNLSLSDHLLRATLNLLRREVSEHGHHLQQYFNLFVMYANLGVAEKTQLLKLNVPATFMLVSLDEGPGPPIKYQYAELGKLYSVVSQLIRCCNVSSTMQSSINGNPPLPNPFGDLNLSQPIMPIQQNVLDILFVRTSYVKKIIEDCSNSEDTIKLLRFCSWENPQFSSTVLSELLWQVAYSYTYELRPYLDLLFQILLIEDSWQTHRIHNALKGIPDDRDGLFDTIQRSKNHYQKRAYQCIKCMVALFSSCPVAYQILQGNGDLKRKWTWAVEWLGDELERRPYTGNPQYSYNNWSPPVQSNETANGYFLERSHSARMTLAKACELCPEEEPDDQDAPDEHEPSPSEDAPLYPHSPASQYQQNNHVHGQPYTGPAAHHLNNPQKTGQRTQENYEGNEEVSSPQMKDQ
# UniProt P51784, sequence (P51784 whole entry): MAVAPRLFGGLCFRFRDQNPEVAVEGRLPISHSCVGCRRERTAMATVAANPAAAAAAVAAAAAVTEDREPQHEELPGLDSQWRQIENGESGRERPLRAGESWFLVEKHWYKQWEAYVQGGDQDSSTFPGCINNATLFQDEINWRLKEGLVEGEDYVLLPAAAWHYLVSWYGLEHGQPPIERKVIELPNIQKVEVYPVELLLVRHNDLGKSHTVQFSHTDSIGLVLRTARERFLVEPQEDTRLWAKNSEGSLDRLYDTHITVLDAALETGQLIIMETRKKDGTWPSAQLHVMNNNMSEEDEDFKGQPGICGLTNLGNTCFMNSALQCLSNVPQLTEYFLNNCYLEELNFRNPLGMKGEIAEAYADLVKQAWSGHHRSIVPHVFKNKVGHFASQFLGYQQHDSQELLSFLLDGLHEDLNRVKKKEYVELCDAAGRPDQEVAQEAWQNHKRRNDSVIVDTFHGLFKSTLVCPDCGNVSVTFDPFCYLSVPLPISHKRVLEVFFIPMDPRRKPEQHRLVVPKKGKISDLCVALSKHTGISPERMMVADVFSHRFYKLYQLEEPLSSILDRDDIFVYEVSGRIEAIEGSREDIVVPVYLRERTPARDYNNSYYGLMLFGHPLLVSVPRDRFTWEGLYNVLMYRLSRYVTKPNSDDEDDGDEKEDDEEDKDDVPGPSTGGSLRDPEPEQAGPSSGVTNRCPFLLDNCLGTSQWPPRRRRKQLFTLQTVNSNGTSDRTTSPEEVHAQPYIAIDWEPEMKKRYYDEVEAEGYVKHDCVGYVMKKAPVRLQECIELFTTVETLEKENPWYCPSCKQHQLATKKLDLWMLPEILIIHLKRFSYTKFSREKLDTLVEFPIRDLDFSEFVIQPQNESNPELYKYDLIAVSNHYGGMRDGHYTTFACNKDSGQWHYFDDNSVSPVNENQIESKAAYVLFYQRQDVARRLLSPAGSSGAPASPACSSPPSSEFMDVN
compound,measurement,setting,value
Cc1n[nH]c2c1CN(C(=O)CCl)CC2,log2 ratio of Biotin-Ahx-Ub-VS probe labelling,USP9X,-0.85
same,log2 ratio of Biotin-Ahx-Ub-VS probe labelling,UniProt O00487,-0.184
same,log2 ratio of Biotin-Ahx-Ub-VS probe labelling,UniProt O00507,-0.966
same,log2 ratio of Biotin-Ahx-Ub-VS probe labelling,UniProt P51784,-0.554
same,log2 ratio of Biotin-Ahx-Ub-VS probe labelling,UniProt Q5T2D3,-0.696
same,log2 ratio of Biotin-Ahx-Ub-VS probe labelling,UniProt Q8TE49,-1.43 (active)
same,log2 ratio of Biotin-Ahx-Ub-VS probe labelling,UniProt Q9P2H5,-0.801
same,log2 ratio of Biotin-Ahx-Ub-VS probe labelling,UniProt Q9UGI0,-1.32 (active)
same,log2 ratio of Biotin-Ahx-Ub-VS probe labelling,YOD1,-0.674
